# “And” between values parts separate entries of the source, which are not always exact repeats. Equal entries are not always repeated. Records with an inconclusive call do not appear. The source made the active and inactive calls. Calls come from the whole dose curve; as a rule, active = well fitted activation curve with a large enough effect in the repeat runs; inconclusive = weak or mixed curves; inactive = no such curve, though single readings can be large or run the other way.
# Biological target: Nuclear receptor subfamily 1 group I member 2 (Homo sapiens) (UniProt O75469)
# Sequence (O75469 whole entry, looked up): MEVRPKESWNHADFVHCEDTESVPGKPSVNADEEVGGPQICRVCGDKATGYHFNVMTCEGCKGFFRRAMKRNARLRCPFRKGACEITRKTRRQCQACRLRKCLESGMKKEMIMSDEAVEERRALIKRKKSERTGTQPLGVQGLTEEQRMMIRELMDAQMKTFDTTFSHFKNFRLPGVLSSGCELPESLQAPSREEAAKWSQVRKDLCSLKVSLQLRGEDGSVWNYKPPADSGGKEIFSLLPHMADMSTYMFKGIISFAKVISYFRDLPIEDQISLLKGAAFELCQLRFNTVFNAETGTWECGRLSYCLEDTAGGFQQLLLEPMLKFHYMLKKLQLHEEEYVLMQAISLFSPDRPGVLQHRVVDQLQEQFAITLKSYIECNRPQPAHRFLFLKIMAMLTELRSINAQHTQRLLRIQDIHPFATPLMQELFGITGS
# Assay: Human pregnane X receptor (PXR) small molecule agonists, qHTS assay (AID 1346982); note: nearly all actives have a fitted effect of over 35% in size
# Details: PXR-Luc HepG2, CYP3A4 luciferase reporter, 24 h; series mostly up to 92.4 µM; activation: at the top concentration
# Summary of the method: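 PXR-Luc HepG2 reporter cells (CYP3A4-driven luciferase) in 5% charcoal-stripped FBS medium, plated 5 h before compound addition, then treated 24 h at 37C. Luciferase read by ONE-Glo luminescence after 30 min at room temperature.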
# % is set by controls: 0 for no effect and ±100 for the full control effect; potency is the fitted concentration of half-maximal effect.
Compound,activation,Potency
N#CC(Cl)Cl,-1.22% (inactive),–
CN(CCCC(=O)c1cccnc1)N=O,-1.35% (inactive),–
CCOP(=S)(OCC)SCS(=O)(=O)C(C)(C)C,–,9.69 µM (active)
C[C@@H](Oc1ccc(Cl)cc1Cl)C(=O)O,0.888% (inactive),–
COCC(=O)N(c1c(C)cccc1C)[C@H](C)C(=O)OC,5.33% (inactive),–
COC[C@H](C)N(C(=O)CCl)c1c(C)csc1C,10.4% (inactive),–
SCc1ccco1,16.4% (inactive),–
Nc1ccccc1C(=O)Oc1ccc2ccccc2c1,–,27.3 µM (active)
O=C(O)COc1nc(Cl)c(Cl)cc1Cl,6.89% (inactive),–
CC(C)(C)C(O)/C(=C\c1ccc(Cl)cc1Cl)n1cncn1 (configuration not stated),–,41.6 µM (active)
CC(c1ccc(O)cc1)c1ccc(O)cc1,–,45.5 µM (active) and 61.1 µM (active)
COC(=O)N(C(=O)N1COC2(C(=O)OC)Cc3cc(Cl)ccc3C2=N1)c1ccc(OC(F)(F)F)cc1 (configuration not stated),–,10.6 µM (active)
CC(C)CC(C)(c1ccc(O)cc1)c1ccc(O)cc1,–,8.65 µM (active) and 13.7 µM (active)
Cc1ccc(CCl)cc1,-0.355% (inactive),–
Cc1cc(Cl)ccc1O[C@H](C)C(=O)O,-0.304% (inactive),–
CCOC(=O)c1ccccc1S(=O)(=O)NC(=O)Nc1nc(Cl)cc(OC)n1,10.4% (inactive),–
CC(C)OS(C)(=O)=O,-2.84% (inactive),–
COc1cccc2c1C(=O)c1c(O)c3c(c(O)c1C2=O)C[C@@](O)(C(=O)CO)CC3OC1CC(N2CCOC(OC)C2)C(O)C(C)O1 (some centres not stated),-35.5% [at 42.5 µM] (inactive),–
CCOP(=O)(NC(C)C)Oc1ccc(SC)c(C)c1 (configuration not stated),–,7.7 µM (active)
CC[C@H]1C[C@@H]2C[C@H]3c4[nH]c5ccc(OC)cc5c4CCN(C2)[C@@H]13,-28.5% (inactive),–
Oc1ccc(C2(c3ccc(O)cc3)CCCCC2)cc1,–,13 µM (active)
COC(=O)N(C(=O)N1CO[C@@]2(C(=O)OC)Cc3cc(Cl)ccc3C2=N1)c1ccc(OC(F)(F)F)cc1,–,1.67 µM (active)
Oc1cccc(-c2ccccc2)c1,–,48.6 µM (active)
CCOC(=O)C1(c2ccccc2)CCN(CCC(C#N)(c2ccccc2)c2ccccc2)CC1,–,3.35 µM (active)

# Biological target: Nuclear receptor subfamily 1 group I member 2 (Homo sapiens) (UniProt O75469)
# Assay: CYP3A4 induction through human pregnane X receptor (PXR) by small molecules, qHTS assay (AID 1346984); note: nearly all actives have a fitted effect of over 40% in size
# Details: DPX-2 HepG2 PXR, CYP3A4-luciferin luminescence, 24 h; series mostly up to 46.1 µM; activation: at the top concentration
# Summary of the method: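 DPX-2 HepG2 cells carrying a PXR response element and CYP3A4-promoter luciferase construct, treated with compounds 24 hr at 37C. Then P450-Glo CYP3A4 Luciferin-IPA substrate (3uM final) for 3 hr at 37C, One-Glo added, luminescence read.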
Compound,activation,Potency
C[C@H]1CC[C@@H]2[C@@H](C)[C@H]3[C@H](C[C@H]4[C@@H]5CC=C6CC(O[C@@H]7O[C@H](CO)[C@H](O)[C@H](O[C@@H]8O[C@H](CO)[C@@H](O)[C@H](O)[C@H]8O)[C@H]7O[C@H]7O[C@@H](C)[C@H](O)[C@@H](O)[C@H]7O)CC[C@]6(C)[C@H]5CC[C@]34C)N2C1 (some centres not stated),-25.7% (inactive),–
Cc1c(Cl)c(=O)oc2cc(OP(=O)(OCCCl)OCCCl)ccc12,-33.3% (inactive),–
CCOC(=O)C1(c2ccccc2)CCN(CCC(C#N)(c2ccccc2)c2ccccc2)CC1,–,1.41 µM (active)

# Source: PubChem BioAssay (Tox21)
